High-throughput results: PubChem BioAssay, NMMLSC
Most compounds without a hit are left out; they make up all but 0.4% or so of the library.
Rab2 wt GTP – changes GTP binding to wildtype dog Rab2A, up or down; P61105; GST-Rab2 wt beads, Bodipy-GTP binding, flow cytometry; GTP binding activity, % at 10 µM; 0.19% of 190,000 active; AID 760;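 active = GTP binding activity at least 20 points away from 100%, either lowered or raised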;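 also: 0% = beads with excess unlabeled GTP and 100% = no-compound control corrected for plate trend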
Rac1 act GTP bind – alters GTP binding to activated mutant human Rac1 | P63000 | GST-Rac1 activated beads, fluorescent GTP binding, flow cytometry; actives lie on both sides; 100% means binding = to untreated wells | percent activity (GTP binding), % at 10 µM | 0.11% of 190,000 active;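 active = GTP binding at least 20 percentage points away from the 100% baseline, in either direction, so actives lie on both sides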
Cdc42 wt GTP – human Cdc42 wildtype GTP binding change, either direction; P60953; AID 761; 0.2% of 190,000 active; GST-Cdc42 beads, Bodipy-GTP binding, flow cytometry; actives lie on both sides; percent activity (GTP binding), % at 10 µM;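 active = percent activity GTP binding at least 20 points away from the 100% baseline, either down as inhibitor or up as activator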;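 also: median bead fluorescence of bound Bodipy-FL-GTP at 100 nM; 0% = excess unlabeled GTP control and 100% = no compound control; below 100% means less GTP binding so inhibitor and above means activator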
Target sequence (P60953 whole entry, looked up): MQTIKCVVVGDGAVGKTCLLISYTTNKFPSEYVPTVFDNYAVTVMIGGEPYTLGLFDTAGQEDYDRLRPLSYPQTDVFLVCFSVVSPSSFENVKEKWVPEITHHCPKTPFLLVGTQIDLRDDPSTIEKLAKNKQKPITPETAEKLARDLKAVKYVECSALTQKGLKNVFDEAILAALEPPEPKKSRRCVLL
HRas wt GTP – human HRas wildtype GTP binding, change in either direction; GTP binding activity, % at 10 µM; GST-Ras wt beads, Bodipy-FL-GTP binding, flow cytometry; actives lie on both sides; 0.14% of 190,000 active; P01112;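 active = GTP binding activity at least 20% away from the 100% baseline, either lowered as inhibitor or raised as activator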;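 also: 0% = unlabeled GTP competition control and 100% = no-compound control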
Target sequence (P01112 whole entry, looked up): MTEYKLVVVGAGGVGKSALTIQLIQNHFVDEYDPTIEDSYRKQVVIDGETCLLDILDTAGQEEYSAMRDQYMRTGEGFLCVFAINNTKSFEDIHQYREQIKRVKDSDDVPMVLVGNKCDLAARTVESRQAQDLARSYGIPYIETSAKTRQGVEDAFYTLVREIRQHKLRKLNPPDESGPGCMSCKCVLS
Rab7 wt modul – alters GTP binding to wildtype dog Rab7 | GST-Rab7 beads, fluorescent GTP binding, flow cytometry; actives lie on both sides; untreated = 100%, excess cold GTP = 0% | GTP binding activity (percent of control), % at 10 µM | 0.055% of 190,000 active | AID 758;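 active = fluorescent GTP binding to Rab7 beads changed by at least 20 points from the 100% baseline, either direction, mostly lower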;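 also: median green fluorescence of bound Bodipy-FL-GTP per Rab7 bead population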
Rac1 wt GTP bind – human Rac1 wildtype GTP binding, inhibitors and activators; AID 757; GTP binding activity (% of control), % at 10 µM; P63000; GST-Rac1 beads, fluorescent GTP binding, flow cytometry; actives lie on both sides; 0 = cold GTP competed, 100 = untreated; 0.27% of 190,000 active;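 active = GTP binding activity at least 20 points away from the 100% control level, either lower or higher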
Active calls of the source: *; [ ] = remark or other dose.

SMILES	Rab2 wt GTP	Rac1 act GTP bind	Cdc42 wt GTP	HRas wt GTP	Rab7 wt modul	Rac1 wt GTP bind
CCCc1cc(=O)[nH]c(SCc2ccccc2)n1	101	99	102	102	103	104
Cc1cc(Cl)ccc1OCC(=O)NNC(=O)C1CCCO1 (centres undefined)	98	95	97	101	96	101
NC(=O)N=Nc1c(O)[nH]c2c(Br)cc(Br)cc12	75*	87	75*	78*	83	69*
Cc1ccc2c(c1)c1nnc(SCC(=O)Nc3ccccc3C(F)(F)F)nc1n2CC(=O)O	89	91	90	91	94	86
COc1ccc(CC(=O)Nc2ccc(C(=O)Nc3nccs3)cc2)cc1OC	73*	89	73*	77*	94	82
O/N=C1\CCCC\C1=C/c1ccccc1	97	98	96	95	98	99
Cc1ccc(/C=N/NC(=O)c2ccc(Cn3cc([N+](=O)[O-])cn3)o2)cc1	101	99	99	99	100	99
CC1(C)OC(=O)C(=Cc2ccc(-c3ccc(S(N)(=O)=O)cc3)o2)C(=O)O1	92	85	92	88	98	88
Cc1nnc2ccc(-c3cccc(NC(=O)c4ccc(Br)o4)c3)nn12	86	90	88	86	91	79*
CCOCC(=O)Nc1ccc([N+](=O)[O-])cc1C	97	98	97	98	99	104
C=CCn1c(O)c(N=NC(=O)c2ccccc2NS(=O)(=O)c2cccs2)c2ccccc21	85	88	94	88	88	92
OCC1(CCOc2ccccc2)CCN(C2Cc3ccccc3C2)CC1	97	93	94	94	95	97
Cc1cc(C)cc(C(=O)N(NC(=O)Nc2ccc(Cl)cc2)C(C)(C)C)c1	97	99	101	95	74*	99
COc1cc2[nH]c(=S)nc(NCc3cccs3)c2cc1OC	66*	81	61*	63*	90	60*
COc1ccc(NC(=O)c2cccnc2SC)cc1S(=O)(=O)N1CCCCC1	100	100	100	98	96	100
COc1ccc(OC)c(/C=N/NC(=O)c2ccc(Cn3cc([N+](=O)[O-])cn3)o2)c1	78*	92	91	82	87	81
O=C(O)c1cc(-c2ccc(/C=C3\NC(=O)N(c4ccc(Cl)cc4)C3=O)o2)ccc1Cl	80	77*	74*	81	94	74*
Cc1ccc(-n2c3nc(=O)[nH]c(=O)c-3cc3cc([N+](=O)[O-])ccc32)cc1	82	80	80	82	87	77*
COc1ccc(C2C(C(=O)Nc3ccc(OC)c(OC)c3)c3ccccc3C(=O)N2C)cc1 (centres undefined)	95	97	101	98	97	100
O=C(CSc1nncs1)NCCCc1ccccc1	93	99	97	94	92	96
COC(=O)C(=C/C(C)=C/c1cccnc1)C(=O)OC	100	98	97	97	99	102
CCn1cc(C(=O)O)c(=O)c2cc(F)c(N/N=C/c3ccccc3)cc21	83	88	89	84	89	76*
O=C(Nc1nnc(-c2ccc3c(c2)OCCO3)o1)c1ccc(Cc2ccccc2)cc1	81	79*	80	85	86	92
CCn1nc(NC(=O)c2cccs2)c2cc3ccccc3nc21	92	91	90	90	95	82
CC1CN(C(=O)c2cccc(S(=O)(=O)Nc3cc(Cl)ccc3Cl)c2)CC(C)O1 (centres undefined)	78*	83	79*	81	96	72*
SMILES	Rab2 wt GTP	Rac1 act GTP bind	Cdc42 wt GTP	HRas wt GTP	Rab7 wt modul	Rac1 wt GTP bind
COc1ccc(CC2(CO)CCN(S(=O)(=O)c3sccc3C)CC2)cc1	66*	57*	63*	61*	66*	58*
Nc1[nH]nc2ncc3cc4ccccc4nc3c12	82	83	80	85	88	68*
N#CC(c1ccc(Cl)nn1)c1ccc(Cl)cc1Cl (centres undefined)	108	99	112	108	105	121*[activator]
Cc1cn2c(nc(=O)c3cccnc32)s1	83	89	85	86	92	76*
CC(=O)Nc1ccc(NC(=O)CCn2nnc3ccccc32)cc1	35*	101	86	32*	39*	102
Cc1[nH]n2c(=O)c3c(nc2c1-c1ccc(F)cc1)CCCC3	87	88	87	87	92	81
CC(C)Cn1c(N)c(S(=O)(=O)c2cccs2)c2nc3ccccc3nc21	100	99	101	100	99	100
O=C(O)CC/C(=N/Nc1ncc(C(F)(F)F)cc1Cl)C(=O)O	100	94	99	100	105	102
COCCNc1nnnc2c1sc1nc(N3CCOCC3)c3c(c12)CCCC3	83	88	81	82	95	73*
FC(F)c1nc2ccccc2[nH]1	99	97	100	100	100	101
Cc1cc(C(=O)Oc2ccccc2C(=O)O)c(C)o1	116	119	120*[activator]	110	104	127*[activator]
CCOc1ccccc1NC(=O)NC(C)c1ccncc1 (centres undefined)	98	96	97	99	98	98
N#Cc1c2nc3ccccc3nc2n2cc(NC(=O)c3ccc(F)cc3)ccc12	77*	88	91	81	89	79*
Cc1cc(NS(=O)(=O)c2ccccc2)c(C)c(Cl)c1O	101	103	106	101	98	105
COc1ccc(-c2nnc(S/C(=C/c3ccc(Cl)cc3)C(=O)O)o2)cc1	75*	73*	74*	83	85	81
COc1ccc2o/c(=N/NC(=O)c3cccs3)c(C(N)=O)cc2c1	61*	80	60*	61*	91	57*
COC(CNC(=O)C1CCCN1C(=O)OCc1ccccc1)OC (centres undefined)	116	117	119	115	115	121*[activator]
O=C(NCc1ccco1)c1cnn2c(C(F)F)cc(-c3ccccc3)nc12	98	96	97	98	99	99
O=C1NC(=Nc2ccc(F)cc2)CS1	94	93	95	93	95	90
Cc1ccc(S(=O)(=O)N(C)CC(=O)OCC(=O)c2c(N)n(C)c(=O)n(C)c2=O)cc1	95	95	99	97	96	99
Nc1c(S(=O)(=O)c2ccccc2)c2nc3ccccc3nc2n1C1CC1	86	90	82	85	91	78*
